“And” between values parts separate entries of the source, which are not always exact repeats. Equal values may be shown once. Screen size: about 16,000 compounds; about 5,700 (36%) were called active. About 24% were inconclusive and are not listed. The list shows a part of the results. A number with no mark means an inactive call. The call rests on the fitted dose curve; in most records, active means well fitted curve in the direction sought with a large enough effect; inconclusive means small, poorly fitted or top-dose-only effect, or effect the other way; inactive means no such curve, though single readings can be large or run the other way.
Target: Cytochrome P450 1A2 (Homo sapiens) (UniProt P05177)
Assay: Cytochrome panel assay with activity outcomes
Conditions: recombinant CYP, pro-luciferin dealkylation, luminescence, p450-cyp1a2; series mostly up to 57.1 µM; activity, negative = inhibition: at the top concentration
On the % scale 0 is the no-effect control and ±100 the full control effect.

Sequence of Cytochrome P450 1A2 (Homo sapiens) (P05177 whole entry, looked up): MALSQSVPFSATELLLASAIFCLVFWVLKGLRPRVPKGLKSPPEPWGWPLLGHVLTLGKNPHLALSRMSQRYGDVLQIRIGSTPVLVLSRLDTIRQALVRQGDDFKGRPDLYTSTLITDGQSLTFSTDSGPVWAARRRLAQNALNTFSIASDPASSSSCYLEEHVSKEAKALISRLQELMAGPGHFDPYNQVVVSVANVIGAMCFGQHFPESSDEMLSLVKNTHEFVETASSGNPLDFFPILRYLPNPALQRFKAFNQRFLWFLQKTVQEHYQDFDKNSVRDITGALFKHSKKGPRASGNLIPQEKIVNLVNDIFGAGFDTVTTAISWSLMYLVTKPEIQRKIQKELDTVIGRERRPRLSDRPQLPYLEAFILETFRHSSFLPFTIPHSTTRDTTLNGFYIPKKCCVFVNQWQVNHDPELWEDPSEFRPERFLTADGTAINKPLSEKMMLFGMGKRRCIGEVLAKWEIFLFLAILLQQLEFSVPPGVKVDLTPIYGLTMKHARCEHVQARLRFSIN

Structure (SMILES)	AC50	activity, negative = inhibition
CCOc1ccc2nc(NC(=O)c3ccc(S(=O)(=O)N4CCOCC4)cc3)sc2c1		-13.6%
O=S1(=O)C=C(Oc2ccc3ccccc3c2)c2ccccc21	1.26 µM (active)	
Cc1ccccc1C(=O)c1c[nH]c(C(=O)NCC2CCCO2)c1 (stereo not drawn)	25.1 µM (active)	
CCCCOC(OCCCC)[C@H](O)CSc1ccc2ccccc2c1		-1.2% [at 11.4 µM]
O=C(O)C[C@H]1OCC=C2C[N@@+]3([O-])CC[C@]45c6ccccc6N[C@@H]4[C@@H]1[C@H]2C[C@H]53		-14.3% [at 2.29 µM]
CN(C(=O)C(Cl)Cl)c1ccc(OC(=O)c2ccco2)cc1		-3.35% [at 25.6 µM]
CC[N+](C)(CC)CCC[n+]1c(-c2ccccc2)c2cc(N)ccc2c2ccc(N)cc21	12.6 µM (active)	
Cc1ccccc1-c1cncnc1N(C)Cc1ccco1	15.8 µM (active)	
O=C(Nc1cc(C(F)(F)F)ccc1N1CCCCC1)c1ccc(Br)o1	0.282 µM (active)	
O=C(Nc1ccc2ccccc2c1)[C@H]1C[C@@H]1[C@H](NP(=O)(c1ccccc1)c1ccccc1)c1ccccc1	10 µM (active)	
S=C1NC2=C(C(c3ccc(Br)cc3)N1)N1CCC2CC1 (stereo not drawn)		-12.2%
CCOC(=O)N1CCC(NC(=O)CS(=O)(=O)Cc2nc(-c3cccc(OC)c3)oc2C)CC1		-39%
Cn1c(=O)cnc2cnc(Nc3ccccc3)nc21	2 µM (active)	
CC(C)CNC(=O)c1ccc(COc2ccc(Cl)cc2Cl)o1	14.1 µM (active)	
O=CN1CCN(C[C@H](O)CN2CCCCC2)CC1		-17.6% [at 2.29 µM]
O=C(NCc1cccnc1)C1COc2ccccc2O1 (stereo not drawn)	15.8 µM (active)	
CS(=O)(=O)Nc1cccc(-c2nccc(-n3ccnc3)n2)c1	0.2 µM (active)	
Cc1cccc(C)c1OC[C@H](C)N	2.51 µM (active) and 398 nM (active)	
Nc1c2c(=O)oc(-c3ccccc3)cc2nn1-c1ccccc1	2.24 µM (active)	
Nc1ncnc2c1cnn2-c1ccccc1	6.31 µM (active)	
COc1ccccc1N1CCN(CCN2C(=O)CC3(CCCC3)CC2=O)CC1		-12.8%
Cc1nc2c(C(=O)N3CCOCC3)cnn2c(C)c1Cc1ccc(Cl)cc1	15.8 µM (active)	

Structure (SMILES)	AC50	activity, negative = inhibition
CCOc1ccc(C2C(C(=O)O)c3ccccc3C(=O)N2CCN2CCOCC2)cc1 (stereo not drawn)		-19.1%
C/C(=C/C(=O)NCc1ccccc1)C(=O)O		-3.03%
N#Cc1cccc(-c2ccc3ncnc(NCc4ccccc4)c3c2)c1	0.1 µM (active)	
CC1(C)O[C@H]2O[C@@H]([C@H](O)CON3C(=O)c4ccccc4C3=O)[C@H](O)[C@H]2O1		-10.7% [at 11.4 µM]
CCOC(=O)N/N=C/c1ccccc1F	6.31 µM (active)	
CCN(CC)CCNC(=O)c1ccc(NC(C)=O)cc1		-7.76%
O=C(c1ccc(CN2CCc3ccccc3C2)cc1)N1CCc2ccccc2C1		-22.3%
COc1ccc(OC[C@@H](CO)OC)cc1		-13.3% [at 11.4 µM]
COc1ccc2nc(C)cc(SCC(=O)Nc3c(C)cc(C)cc3C)c2c1		-12.6%
COc1ccc(-n2nc(C(=O)NCC(=O)Nc3ccccn3)c3ccccc3c2=O)cc1		-4.65%
CC(C)(C)c1ccc(OC(=O)Cn2c(C(F)(F)F)nc3ccccc32)cc1		-33.8%
CC(=O)NC1(c2cccc(F)c2)CCN(CC(=O)NC(C)C)CC1		21.3%
O=c1cnc2cnc(Oc3cccc(Cl)c3)nc2n1Cc1ccc(F)cc1	15.8 µM (active)	
O=C1C[C@@H](O)[C@@H](O)[C@H]2[C@@H]3C(=O)N(c4cccc(Oc5ccccc5)c4)C(=O)[C@@H]3CC[C@H]12		0.387% [at 11.4 µM] and -5.49% [at 11.4 µM]
CC(C)(C)c1ccc(S(=O)(=O)/C=C\C#N)cc1	1.58 µM (active)	
CCOc1cc(NC(=S)Nc2cccc(C)c2)c(OCC)cc1NC(=O)CC(C)C	5.01 µM (active)	
Cc1nc2ncnn2c(C)c1CCC(=O)NCc1ccccc1		-2.47%
Cc1c(-n2cc(C(=O)c3cc(Cl)ccc3O)cc(C#N)c2=O)c(=O)n(-c2ccccc2)n1C		-29.7%
O=c1ccnc(SCc2ccc(Cl)cc2)[nH]1		-17.6% [at 11.4 µM]
NC(=O)c1ccc(N2CCCCC2)c(N2C(=O)C3CC=CCC3C2=O)c1 (stereo not drawn)		13.4%
COC(=O)C1=C(C)Nc2ncnn2C1c1cccnc1 (stereo not drawn)		-5.17%
Cc1cc(C2C(C#N)=C(N)Oc3n[nH]c(C)c32)c(C)s1 (stereo not drawn)	15.8 µM (active)	

Structure (SMILES)	AC50	activity, negative = inhibition
CO[C@H]1COC(=O)[C@@H](C)COC(=O)[C@@H](Cc2ccccc2)NC(=O)C/C=C\[C@H]1C		4.52% [at 11.4 µM]
O=C(O)c1ccc(CNCc2ccccc2)cc1		-10.8% [at 11.4 µM]
CCc1c(C)nc2ccc(Br)cc2c1Cl	0.316 µM (active)	
COc1cccc([C@@H]2Oc3ccc(Br)cc3C(=O)[C@H]2O)c1		-3.35% [at 11.4 µM]
CC(=O)C=NCC(=O)O		0.0576% [at 11.4 µM]
O=C(Nc1cccc(F)c1)N1CCC2(CCNCC2)CC1		11.5%
Cc1ccccc1/C=C\C1=NCCN1	6.31 µM (active)	
CO[C@H]1COC(=O)C/C=C\[C@H](C)[C@@H](NS(=O)(=O)c2ccc(C)cc2)COC(=O)C/C=C\[C@@H]1C		-4.23% [at 11.4 µM] and -3.02% [at 11.4 µM]
CC(C)NC[C@@H](O)c1ccc(O)c2ncccc12		-12.1% [at 2.29 µM]
COCCCN1C(=O)C(=O)/C(=C(/O)c2ccc(OC(C)C)c(C)c2)C1c1ccncc1 (stereo not drawn)		15.5% [at 11.4 µM]
COc1ccc(/C=N/NC(=O)CCCC(=O)NC2CCCCC2)cc1	11.2 µM (active)	
CCOCCCn1cnc2c([nH]c3cc(OC)ccc32)c1=O	2 µM (active)	
COC(=O)N1CCC2(CC1)CN(c1ccccc1)C2		-5.68%
Cc1n[nH]c(C)c1N=Nc1cc(Cl)ccc1Cl	0.178 µM (active)	
COC(=O)c1cn(NC(=O)c2ccc(F)cc2)c(=O)c2ccccc12		-20.8%
Cc1cc(C)c2c(SCc3ccc(Cl)cc3Cl)nc(N)nc2n1	3.16 µM (active)	
O=C(c1ccco1)N1CCC2(CCCN(Cc3ccccc3)C2)CC1		-4.78%
COc1ccc(-c2ccc3c(n2)CCCN3C[C@H](O)CN2CCCc3nc(-c4ccc(Br)cc4)ccc32)cc1		-3.07% [at 11.4 µM] and -10.4% [at 11.4 µM]
CC1CCN(C(=O)C2CCN(S(=O)(=O)c3cccc4nonc34)CC2)CC1		-0.137%
C=CCOc1cccc(/C=N/NC(=O)C(=O)NCc2ccco2)c1		-7.74%
Cc1ccccc1OCC(=O)OC1CCN(C)CC1		5.7%
CN1CCN(c2cc(-c3ccc(N(C)C)cc3)ncn2)CC1	2.51 µM (active)	

Structure (SMILES)	AC50	activity, negative = inhibition
CCCc1ncc(C[n+]2ccccc2C)c(N)n1		-1.54% [at 25.6 µM]
CC(=O)OC[C@@H]1O[C@@H](O/N=C2/C[C@@H](O)[C@@H](O)[C@@H]3[C@@H]4C(=O)N(C[C@@H]5CCCO5)C(=O)[C@H]4CC[C@@H]23)[C@H](OC(C)=O)[C@H](OC(C)=O)[C@@H]1OC(C)=O		5.86% [at 11.4 µM]
CN(C)S(=O)(=O)c1cccc(NC(=O)COC(=O)c2ccc(Br)o2)c1	14.1 µM (active)	
CCNc1ncc2nc(C)c(=O)n(Cc3cccc(OC)c3)c2n1	3.16 µM (active)	
O=c1ccc2c(OCCCCc3ccccc3)c3ccoc3cc2o1	0.501 µM (active)	
Cc1cc(C)n(CC(=O)N/N=C/c2ccco2)n1		-5.36%
CSc1ccc(C#N)cc1NC(=O)c1cccc(Cl)c1	6.31 µM (active)	
O=C(O)c1c(Br)c(Br)c(Br)c(Br)c1C1c2ccc(O)cc2Oc2cc(O)ccc21		-6.83% [at 2.29 µM]
Cc1cccc(CNc2ccnc(-c3cccnc3)n2)c1	0.126 µM (active)	
Cc1ccc(/C=C2\SC(=S)N(CCCC(=O)Nc3ccccn3)C2=O)cc1	10 µM (active)	
COc1cccc(-c2[nH]nc3c2C(c2ccsc2)C(C#N)=C(N)O3)c1 (stereo not drawn)	1.12 µM (active)	
Oc1ccccc1-c1cc(-c2ccccc2)no1	1.26 µM (active)	
CCOC(=O)c1cncc(C(=O)O)c1		-1.87%
Cn1c(C(=O)NCC2CCCO2)cc2c(=O)n3ccccc3nc21 (stereo not drawn)	2.24 µM (active)	
O=S(=O)(c1ccccc1)c1cnn2c(C(F)(F)F)cc(-c3ccc(F)cc3)nc12	0.794 µM (active)	
COc1ccc(-n2c(=O)c(C)nc3cnc(OC)nc32)cc1		-21.9%
Cc1cccc(C(=O)NC2CCN(C(=S)NCc3ccco3)CC2)c1		-1.32%
Cc1ccc(S(=O)(=O)NC(=O)Nc2ncn[nH]2)cc1		-21.4% [at 2.29 µM]
CCOc1ccc2[nH]c(=O)c(CN(CCc3ccccc3)C(=O)N3CCCC3)cc2c1	14.1 µM (active)	
Cc1ccccc1Oc1ncnc2sccc12	12.6 µM (active)	
CC1CCN(CCc2nc3cc(NC(=O)NC4CCCCC4)ccc3n2C)CC1		3.24%
COc1cc(-c2ccc(=O)[nH]n2)ccc1OC(F)F	5.01 µM (active)	

From PubChem BioAssay AID1851 (National Center for Advancing Translational Sciences (NCATS), 2009)
